Measurements: PMC4336329 (PLoS ONE, 2015)
Hit rate of the full screen: of about 310,000 compounds, about 14,000 (4.5%) showed an effect of 50% or more. Effects have a minus sign here. The sample as a whole holds a higher share of strong results than the screen did.

Target: human ether-à-go-go-related gene (hERG) potassium channel (human, UniProt Q12809)
Assay: primary screen, population patch clamp on CHO cells stably expressing hERG; higher = less effect of the substance
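Further: peak tail current of the secondary pulse compared with the same well before compound.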

Chain of human ether-à-go-go-related gene (hERG) potassium channel (Q12809 whole entry, looked up): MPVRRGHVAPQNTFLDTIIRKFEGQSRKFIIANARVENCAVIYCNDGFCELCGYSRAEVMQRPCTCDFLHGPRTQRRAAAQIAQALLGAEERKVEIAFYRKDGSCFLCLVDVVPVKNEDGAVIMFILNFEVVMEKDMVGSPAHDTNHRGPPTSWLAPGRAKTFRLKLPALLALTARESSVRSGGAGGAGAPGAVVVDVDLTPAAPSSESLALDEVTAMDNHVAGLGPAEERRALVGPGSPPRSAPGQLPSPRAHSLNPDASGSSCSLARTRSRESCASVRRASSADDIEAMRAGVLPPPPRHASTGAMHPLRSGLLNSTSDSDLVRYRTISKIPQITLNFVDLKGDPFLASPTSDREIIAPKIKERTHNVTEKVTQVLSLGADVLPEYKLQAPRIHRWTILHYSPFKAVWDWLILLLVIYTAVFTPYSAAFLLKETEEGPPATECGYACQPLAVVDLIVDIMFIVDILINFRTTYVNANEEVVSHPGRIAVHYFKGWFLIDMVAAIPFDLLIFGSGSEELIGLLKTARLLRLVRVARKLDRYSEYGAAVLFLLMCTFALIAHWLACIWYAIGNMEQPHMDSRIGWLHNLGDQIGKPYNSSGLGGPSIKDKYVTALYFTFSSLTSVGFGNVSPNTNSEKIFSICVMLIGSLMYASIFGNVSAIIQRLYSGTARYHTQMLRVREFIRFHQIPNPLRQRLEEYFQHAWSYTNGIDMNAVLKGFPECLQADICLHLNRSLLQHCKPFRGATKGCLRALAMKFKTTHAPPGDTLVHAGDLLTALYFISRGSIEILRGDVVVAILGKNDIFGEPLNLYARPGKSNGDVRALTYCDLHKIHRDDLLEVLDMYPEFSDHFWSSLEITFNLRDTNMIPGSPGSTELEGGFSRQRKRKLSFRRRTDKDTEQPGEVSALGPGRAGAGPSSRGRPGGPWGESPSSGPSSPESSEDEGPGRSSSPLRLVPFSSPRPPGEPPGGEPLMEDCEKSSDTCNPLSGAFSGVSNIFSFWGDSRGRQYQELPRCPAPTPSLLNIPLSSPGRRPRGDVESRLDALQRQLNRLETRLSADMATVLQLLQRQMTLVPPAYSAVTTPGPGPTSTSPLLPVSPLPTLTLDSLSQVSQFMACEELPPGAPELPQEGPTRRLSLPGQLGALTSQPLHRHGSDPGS

Structure (SMILES)	hERG current change (%, negative = inhibition) at 10uM [%]
Cc1ccccc1N(CC(=O)NC1CCCC1)C(=O)CS(=O)CC(=O)Nc1ccc2c(c1)OCO2 (stereo not drawn)	-8.74
CN1CCN(c2nc(-c3ccc(Cl)cc3Cl)nc3ccccc23)CC1	-73.9
CCC1CCCCN1CCCCOc1cccc(Cl)c1.O=C(O)C(=O)O (stereo not drawn)	-72
Cc1ccc(Nc2nc(N)nc(CN3CCN(C)CC3)n2)cc1	-27.8
Cc1nnsc1SCC(=O)O	-0.15
O=c1c(Br)c(N2CCCCC2)cnn1-c1ccccc1	-16.5
Cc1ccc(-c2onc(C)c2C)cc1S(=O)(=O)N1CCOc2ccccc21	9.26
COCCC(=O)N1CCC(Oc2ccc(C(=O)N(C)C(C)c3ccon3)cc2)CC1 (stereo not drawn)	13.1
O=C(O)COCC(=O)N1CCCN(c2nccc(C(F)(F)F)n2)CC1	17.7
CC(=O)Oc1cc2c(C(=O)NCCCN3CCOCC3)c(C)oc2c2ccccc12	-18.2
COc1cccc(CC(=O)Nc2ccccc2N2CCCC2)c1	-5.39
COc1ccc(CNC(=O)c2cc3c(=O)n4ccccc4nc3n(CC3CCCO3)c2=N)cc1 (stereo not drawn)	-72.5
CCOc1ccc(CN(C)CC(=O)Nc2cccc3ccccc23)cc1OC.O=C(O)C(=O)O	-16.5
CCCCc1c(O)nc(SCCN(C)C)n(-c2ccccc2)c1=O	10.1
O=C(Nc1ccc(C(F)(F)F)cc1)C1(c2ccccc2)CC1	-15.2
CCOC(=O)C1CCCN(C(=O)c2cn(CC)c3ccc(S(=O)(=O)N(C)C)cc3c2=O)C1 (stereo not drawn)	11.9
C=CCn1cc(CN2CCC(C(=O)Nc3cccc(-c4cccc(Cl)c4)c3)CC2)c(C)n1	-71.5
CN(C(=O)COC(=O)c1ccccc1C(=O)N1CCN(c2ccccc2)CC1)c1ccccc1	-17
CC(=O)c1sc(NC(=O)C2CC(=O)N(Cc3ccccc3)C2)nc1-c1ccccc1 (stereo not drawn)	-15
O=C(O)CSc1cc(C(=O)c2ccccc2O)cn2c(=O)c3c(-c4ccccc4)csc3nc12	-1.71
O=C(c1ccc(Cl)cc1)N1N=C(c2ccccn2)CC1(O)C(F)(F)F (stereo not drawn)	-13.6

Structure (SMILES)	hERG current change (%, negative = inhibition) at 10uM [%]
N#Cc1ccccc1NC(=O)COC(=O)C1CCN(C(=O)c2ccc(Cl)cc2)CC1	-62.5
COc1ccc(CCN(C)CC(O)COc2c(C)ccc(C)c2C)cc1OC (stereo not drawn)	-76
CCn1c(SCc2nnc(-c3ccccc3)o2)nnc1-c1ccc(S(=O)(=O)N2CCCC2)cc1	-34.6
O=C(COC(=O)c1ccccc1C(=O)N1CCN(c2ccccc2)CC1)Nc1ccccc1	-25.8
O=C(NCC(=O)N1CCN(c2ncc(C(F)(F)F)cc2Cl)CC1)c1ccc(Br)o1	-50.6
c1cc2c(cc1-c1[nH]ncc1CN1C[C@H]3CC[C@H]1C3)OCO2	-3.58
O=S(=O)(c1ccc(-c2csc(=Nc3ccccc3)n2CCCN2CCOCC2)cc1)N1CCOCC1	-40.9
Cc1cc(C)c2cc(CN(Cc3cccnc3)C(=O)c3ccc(F)cc3)c(Cl)nc2c1	-64.7
O=C(CCCn1c(=O)c2sccc2n(CC(=O)NCc2ccco2)c1=O)NCc1ccco1	-6.69
CC(=O)N1CCN(c2ccc([N+](=O)[O-])cc2C=C2C(=O)NC(=O)NC2=O)CC1	-56.6
CCOc1ccc(OCCSc2nc(N)cc(=O)[nH]2)cc1	1.58
Cn1c(SCC(=O)Nc2ccccc2C(F)(F)F)nc2c(c1=O)SCC2	-57
OCCN1CCN(c2nc(-c3ccccc3)c3cc(Cl)ccc3n2)CC1	-26.2
Cc1ccc(-c2nc(CNC(=O)c3ccco3)cs2)cc1	-13.6
CCCN(C(=O)c1cc(Cl)nc2ccccc12)C1CCS(=O)(=O)C1 (stereo not drawn)	9.75
O=C(c1ccco1)N1CCN(c2ccc([N+](=O)[O-])cn2)CC1	-57.7
COc1ccc(OC)c(CN2CCC(N3CCC(C(=O)NC4CC4)CC3)CC2)c1	-11.1
Cc1cccc(NC(=O)CN(c2ccc(C(C)C)cc2)S(=O)(=O)c2c(C)nn(C)c2C)n1	-12.2
OC(CSc1ccccc1Cl)CN1CCN(c2ccccc2F)CC1 (stereo not drawn)	-30.7
Cc1ccc(NC(=O)CCNS(=O)(=O)c2ccccc2)c(C(=O)c2ccccc2)c1	-20.4
Cc1ccn2c(-c3csc(NCc4ccco4)n3)c(C)nc2c1	-64.9

Structure (SMILES)	hERG current change (%, negative = inhibition) at 10uM [%]
COc1cccc(N2CCN(C(=O)c3cn(Cc4ccccc4)nc3-c3cccnc3)CC2)c1	-12.9
CCCC1=NN2C(=N)/C(=C\c3cc(C)n(-c4cc(C)cc(C)c4)c3C)C(=O)N=C2S1	-10.4
COCCn1c(CN2CCN(c3cccc(Cl)c3)CC2)nc2c1c(=O)n(C)c(=O)n2C	-53.9
O=CN1CCN(C(=O)c2ccc([N+](=O)[O-])cc2)CC1	-22.3
CCC1CCCCN1CCCNC(=O)c1ccc(CS(=O)(=O)c2ccc(Br)cc2)o1 (stereo not drawn)	-56.7
COc1ccccc1NC(=S)N(Cc1ccco1)Cc1cc2ccc(C)c(C)c2[nH]c1=O	-8.05
Cc1nc2c3cc(F)ccc3n(Cc3ccc(F)cc3)c2s1	13.8
O=C(COc1ccc(Br)cc1)Nc1ccc(N2CCOCC2)cc1N1CCOCC1	-7.56
CCN(CC)S(=O)(=O)c1cccc(C(=O)OC2CC(C)OC2=O)c1 (stereo not drawn)	12.7
CCS(=O)(=O)N1CCC(C(=O)N2CCC3(CC2)OCCO3)CC1	6.65
COc1ccc(CN2CCC(Oc3ccc(C(=O)NCc4ccccn4)cc3)CC2)c(F)c1	-12.6
O=C(O)CSc1ncnc2c1sc1nc(-c3ccccc3)c3c(c12)CCC3	10.3
CC1(C)C2CC=C(CN3CCC(O)CC3)C1C2 (stereo not drawn)	-7.45
Cc1cccc(C(=O)N[C@@H](C)C(=O)N2CCN(c3ncccn3)CC2)c1	-3.21
COc1cc(CNCCO)cc(Br)c1OCc1ccccc1Cl.Cl	-3.45
Cc1ccccc1NC(=O)c1ccc(N/N=C/c2ccccc2O)c([N+](=O)[O-])c1	9.72
O=C(C1CCN(c2nnc(-n3cccc3)s2)CC1)N1CCN(Cc2ccc3c(c2)OCO3)CC1	-68.2
CCc1ccc(CN2CCN(C(=O)c3ccco3)CC2)cc1.O=C(O)C(=O)O	-23.8
CC(C)C[C@H](NC(=O)C1(c2ccccc2)CCN(C(=O)OC(C)(C)C)CC1)C(=O)N1CCC[C@H]1C(=O)O	9.37
Cc1ccc2c(c1)N(C(=O)CCC(=O)NCCCN1CCOCC1)CC(C)O2 (stereo not drawn)	-13.5
CC(c1ccccc1)n1c(-c2ccccc2F)n[nH]c1=S (stereo not drawn)	-11.9
